# Source: PubChem BioAssay
# For part of these data: Potency and affinity values are given separately. Activity calls are given as the source filed them.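 The calls were made as follows, unless noted: active = fitted half-maximal concentration within 10 nM to 100 µM, steepness 0.5 to 2, significant signal drop, low assay interference; inactive = the rest.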
# Columns and labels:
# [1] = biological target: Cell division control protein 42 homolog (Homo sapiens) (UniProt P60953); test: inhibition of fluorescent GTP binding to constitutively active Cdc42 – biochemical, multiplex bead flow cytometry, Bodipy-FL-GTP, dose response (AID 1333;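 active = fitted half-maximal concentration within the tested dose range, moderate curve steepness, a statistically real signal drop, and little compound fluorescence or tag-binding interference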)
# Chain of Cell division control protein 42 homolog (Homo sapiens) (P60953 whole entry, looked up): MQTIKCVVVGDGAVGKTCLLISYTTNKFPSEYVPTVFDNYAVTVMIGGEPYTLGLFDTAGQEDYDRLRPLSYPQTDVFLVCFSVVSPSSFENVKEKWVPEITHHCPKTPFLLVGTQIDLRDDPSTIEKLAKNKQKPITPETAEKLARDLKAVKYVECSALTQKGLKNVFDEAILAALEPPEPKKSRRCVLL
# [2] = biological target: Cell division control protein 42 homolog (Homo sapiens) (UniProt P60953); test: inhibition of fluorescent GTP binding to wildtype Cdc42 – biochemical, multiplex bead flow cytometry, Bodipy-FL-GTP, dose response (AID 1334;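 active = fitted half-maximal concentration within the tested range, moderate curve steepness, significant signal drop, and little compound fluorescence or bead-linkage interference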); settings: bead-based flow cytometry, Bodipy-FL-GTP binding to GST-Cdc42; at 100 µM (top of the series) unless noted
# [3] = biological target: GTPase HRas (Homo sapiens) (UniProt P01112); test: Ras wt fluorescent GTP loading blockade – biochemical, wildtype, multiplex bead flow cytometry, dose response (AID 1335); settings: bead-based flow cytometry, Bodipy-GTP binding to GST-Ras; at 100 µM (top of the series) unless noted
# Chain of GTPase HRas (Homo sapiens) (P01112 whole entry, looked up): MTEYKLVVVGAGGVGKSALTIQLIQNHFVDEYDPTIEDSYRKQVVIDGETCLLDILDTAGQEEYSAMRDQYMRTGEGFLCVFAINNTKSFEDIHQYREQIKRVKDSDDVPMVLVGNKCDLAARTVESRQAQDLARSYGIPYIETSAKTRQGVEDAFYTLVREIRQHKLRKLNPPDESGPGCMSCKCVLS
# [4] = test system: Ras-related protein Rab-7a (dog), GTP binding; test: blockers of fluorescent GTP binding to Rab7 – biochemical, wildtype, multiplex bead flow cytometry, dose response (AID 1336; call rule not given here)
# [5] = biological target: Ras-related C3 botulinum toxin substrate 1 (Homo sapiens) (UniProt P63000); test: inhibition of wildtype Rac1 nucleotide loading – biochemical, multiplex bead flow cytometry, dose response (AID 1340;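 active = dose curve with midpoint inside tested range, moderate steepness, plateau gap beyond fit error, low compound glow and bead-link interference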); settings: GST-Rac1 beads, Bodipy-FL-GTP binding; at 100 µM (top of the series) unless noted
# [6] = biological target: GTPase HRas (Homo sapiens) (UniProt P01112); test: blockade of GTP loading onto mutant Ras – biochemical, activated mutant, multiplex bead flow cytometry, dose response (AID 1341;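 active = dose-response curve with midpoint inside the tested range, moderate steepness, significant amplitude and little compound fluorescence or bead-attachment interference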;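 also: GST-tagged constitutively activated Ras mutant immobilized on beads and multiplexed with other GTPases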)
Structure (SMILES),outcome [1],"fluorescence, percent of control (lower = inhibition) [2]","GTP binding, percent of control [3]",outcome [4],"GTP binding signal, raw median fluorescence (lower = inhibition) (MCF (arbitrary fluorescence units)) [5]",outcome [6]
c1ccc(CN2CCN(CCOCCOc3cccc4ccccc34)CC2)cc1,inactive,28.9%,79%,inactive,234,inactive
Cc1ccccc1NC(=O)CN1C(=O)S/C(=C\c2ccc(-c3cc(C(=O)O)ccc3C)o2)C1=O,inactive,30.5%,77.4%,inactive,258,inactive
Cc1ccc(S(=O)(=O)Cc2ccc(C(=O)N3CCN(c4cc(C)ccc4C)CC3)o2)cc1,inactive,35%,59.9%,inactive,0,inactive
Cc1ccc(C(C)C)c(OCCSc2nc3ccccc3n2CC(=O)O)c1,inactive,56.7%,86.4%,inactive,32.1,inactive
O=C(O)c1ccccc1C(=O)OCc1ccccc1,inactive,105%,365%,inactive,408,inactive
Nc1[nH]n2c(=O)c3c(nc2c1N=Nc1ccc(Cl)cc1)CCCC3,inactive,61.6%,49.2%,inactive,188,inactive
O=C(O)/C=C/C(=O)Nc1cccnc1,inactive,50.8%,64.4%,inactive,200,inactive
CCN(CC)S(=O)(=O)c1ccc2oc(C(=O)N3CCc4ccccc4C3)c(C)c2c1,inactive,59.3%,78%,inactive,0,inactive
COc1ccc(-c2nnc(CSc3nc4ccccc4c(=O)n3C)o2)cc1OC,inactive,39.2%,87.3%,inactive,320,inactive
Cn1ncc(C(N)=O)c1NC(=S)NC(=O)c1ccc(Br)o1,inactive,36.5%,76.4%,inactive,170,inactive
Clc1ccccc1-c1ccc(/C=N/Nc2nncc(-c3ccccc3)n2)o1,inactive,39%,89.5%,inactive,220,inactive
NC(=O)c1cc2ccccc2o/c1=N/NC(=O)c1cccs1,inactive,33.4%,69.6%,inactive,167,inactive
O=C(O)c1cc(Sc2ccc(F)cc2)nc2ccccc12,inactive,59.8%,86%,inactive,30.2,inactive
S=C(NCCc1ccccc1)N1CCn2cccc2C1c1cccnc1 (stereo not given),inactive,28%,63.3%,inactive,227,inactive
CCCCCN1CC(O)=C(c2nc(-c3ccc(Cl)cc3)cs2)C1=N,inactive,88.4%,167%,inactive,184,inactive
